In the library only some 9% were active in any assay of this set; here they are far more common.
G9a block – G9a (human) methyltransferase inhibition | Potency, µM (highest dose often 102 µM), most hits filed as inhibitors | actives 8.8% (n = 350,000) | G9a H3K9 monomethylation, AlphaScreen, 2 h | Q96KQ7 | AID 504332; also: nearly all actives have a fitted effect of over 75% in size
Target sequence (Q96KQ7 913-1193 limits assumed): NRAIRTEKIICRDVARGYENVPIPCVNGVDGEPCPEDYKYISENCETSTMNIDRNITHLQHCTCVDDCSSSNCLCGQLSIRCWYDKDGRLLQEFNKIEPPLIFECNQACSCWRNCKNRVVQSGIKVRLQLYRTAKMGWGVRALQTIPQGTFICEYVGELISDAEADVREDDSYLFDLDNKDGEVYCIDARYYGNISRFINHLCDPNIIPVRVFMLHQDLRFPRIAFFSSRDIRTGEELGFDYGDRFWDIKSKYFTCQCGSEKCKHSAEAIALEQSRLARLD
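Compounds were preincubated with 20 nM G9a for 15 min, after which biotinylated H3K9 peptide (500 nM) and SAM (20 uM) started a 2 h room-temperature reaction. Monomethylated product was quantified by antibody-based AlphaScreen chemiluminescence.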
BAZ2B inh – BAZ2B (human) inhibition; Q9UIF8; AlphaScreen BAZ2B-H3K14Ac peptide displacement; Potency, µM (highest dose often 114 µM), most hits filed as inhibitors; actives 4.4% (n = 360,000); AID 504333; also: nearly all actives have a fitted effect of over 60% in size
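BAZ2B 50 nM plus b-H3(5-23)K14Ac 50 nM, PBS pH 7.4/0.01% Tween-20, 30 min RT; compound added (max 110 uM), 30 min RT; streptavidin donor/Ni-chelate acceptor beads 10 ug/mL final, 20 min dark; AlphaScreen read.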
HP1b chromo inh – HP1-beta chromodomain-methylated histone interaction inhibition; Potency, µM (top dose mostly 114 µM), usual class: inhibitors; P83916; actives 0.56% (n = 390,000); AlphaScreen HP1-beta / biotin-H3K9me3 peptide binding; AID 540317; also: nearly all actives have a fitted effect of over 70% in size
Target sequence (P83916 whole entry, looked up): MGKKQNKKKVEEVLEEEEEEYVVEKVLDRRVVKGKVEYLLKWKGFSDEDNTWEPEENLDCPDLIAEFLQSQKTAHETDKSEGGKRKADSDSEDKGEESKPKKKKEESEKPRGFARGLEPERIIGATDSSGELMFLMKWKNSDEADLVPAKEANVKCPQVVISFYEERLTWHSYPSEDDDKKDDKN
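AlphaScreen: HP1-beta (50 nM) preformed 30 min with biotin-H3(1-18)K9me3 peptide (50 nM) in PBS pH 7.4, 0.01% Tween-20. Compound added for 30 min at RT, then streptavidin donor/nickel chelate acceptor beads (10 ug/mL) for 30 min.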
ALOX12 inh – ALOX12 (human) lipoxygenase inhibition. actives 1.1% (n = 580,000). Potency, µM (series often up to 108 µM), usual class: inhibitors. P18054. purified 12hLO, xylenol orange hydroperoxide absorbance
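Purified human 12hLO (150 nM final) in 25 mM Hepes, 0.01% Triton X-100, pH 7.0 was preincubated 15 min at room temperature with compound. Then 40 uM arachidonic acid was added, 30 min. Hydroperoxide was read by Fe-XO absorbance ratio 573/405 nm.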
PLK1 PBD block – inhibitors of human PLK1 polo-box domain binding; Potency, µM, most hits filed as inhibitors; P53350; actives 2.8% (n = 360,000); Plk1 PBD binding of FITC phosphopeptide, fluorescence polarization; AID 720504; also: series mostly up to about 57 µM; nearly all actives have a fitted effect of over 65% in size
JMJD2A Tudor inh – blocks the human JMJD2A Tudor domain. actives 4.4% (n = 390,000). O75164. Potency, µM (highest dose often 114 µM), most hits filed as inhibitors. AlphaScreen JMJD2A-Tudor / H3K4me3 peptide binding. AID 504339; also: nearly all actives have a fitted effect of over 50% in size
Numbers stand for hits; . = inactive; ? = inconclusive; / = no result given; ! = repeats disagree; [ ] = remark or other dose. Calls follow the shape of the dose curve; as a rule, active = well fitted curve in the direction sought with a large enough effect; inconclusive = small, poorly fitted or top-dose-only effect, or another doubt; inactive = no such curve, though single readings can be large; an effect the other way counts as inactive or inconclusive.

SMILES	G9a block	BAZ2B inh	HP1b chromo inh	ALOX12 inh	PLK1 PBD block	JMJD2A Tudor inh
OCCCCCN=c1cc(-c2ccccc2)oc2ccc(Cl)cc12	.	.	.	.	.	.
COc1ccc(Nc2nc3ccccc3nc2NS(=O)(=O)c2cc(C)ccc2C)cc1OC	/	/	/	.	/	/
CCOP(=O)(OCC)C(NC(=O)c1cc([N+](=O)[O-])cc([N+](=O)[O-])c1)C(F)(F)F (configuration not stated)	?	?	?	.	21µM	?
COc1cc([N+](=O)[O-])cc(/C=N/NC(=O)c2cc(-c3ccccc3)nc3ccccc23)c1O	.	50.1µM	.	.	.	79.4µM
COc1ccc(-c2cc(C(F)(F)F)nc(-n3ccnc3)n2)cc1	.	.	.	.	.	.
O=C(O)c1ccc2cccnc2n1	35.5µM	28.2µM	?	?	.	7.08µM
CN(CC(=O)Nc1cccc(F)c1)C(=O)c1cc(-c2ccco2)nc2ccccc12	.[0.501 µM]	50µM	50µM	40µM	34µM	10µM
CCOC(=O)N1CCc2c(sc(NCc3sccc3C)c2C(=O)Nc2ccccc2OCC)C1	8.9µM	.	.	?	/	?
COc1cc([N+](=O)[O-])cc(/C=N/NC(=O)c2cc(C)nc3ccccc23)c1O	.	20µM	.	.	.	22.4µM
O=C(NNc1cccc(Cl)n1)c1ccc(Cl)cc1Cl	.	.	.	.	.	.
Cc1ccsc1C(=O)C1CCCN(Cc2ccc(C#CC(C)(C)O)cc2)C1 (configuration not stated)	/	/	/	.	/	/
Cc1onc(-c2ccccc2)c1C(=O)NNC(=S)NC(=O)/C=C/c1cccs1	13µM	.	.	?	.	.
Cc1ccc(Nc2c(-c3ccccn3)nc3cccc(C)n23)cc1	.	16µM	?	?	?	.[11.4 µM]
O=C(NCC(c1ccc2c(c1)OCO2)N1CCN(c2ccccc2)CC1)c1ccccc1F (configuration not stated)	.	.	.	.	/	.
Cc1ccccc1Nc1c(-c2ccccn2)nc2c(C)cccn12	45µM	14µM	?	.	.	40µM
CCCSc1nc2c(cnn2-c2ccc(C)c(C)c2)c(=O)[nH]1	.	.	.	.	.	.
CCC(NC(=O)c1ccccc1NC(=O)C(C)(C)C)C(=O)N1CCCC1 (configuration not stated)	.	.	.	.	.	.
CC(OC(=O)CCc1nc2ccccc2[nH]c1=O)C(=O)c1ccccc1 (configuration not stated)	79µM	.	.	.	.	.
Cc1ccc(NC(=O)C2=C(c3ccccc3)NC(=S)NC2c2ccc(Br)cc2)cc1 (configuration not stated)	/	/	/	32µM	/	/
C/C(=N\Nc1nc2ccccc2nc1C)c1ccccc1O	22µM	.	.	.	.	.
CC(C)(C)C(=O)N1CCN(c2ccc([N+](=O)[O-])cc2-n2cccc2)CC1	.	?	.	?	.	.
O=C(O)C1Nc2ccc(C(F)(F)F)cc2C2OCCC12 (configuration not stated)	/	/	.	.	.	.
Cc1ccc(NC(=O)N2CC3CCCN3c3ccccc32)cc1Cl (configuration not stated)	8.91µM	28.2µM	?	.	/	39.8µM
COc1ccc(-c2ccc3c(n2)CNC(=O)CO3)cc1F	/	/	/	.	/	/
COc1cccc(-c2nn(-c3ccccc3)cc2CN(C)Cc2ccon2)c1	.	.	.	.	.	.
SMILES	G9a block	BAZ2B inh	HP1b chromo inh	ALOX12 inh	PLK1 PBD block	JMJD2A Tudor inh
O=C(CN1C2=NCCN2c2ccccc21)N1CCOCC1	.	.	.	.	.	.
O=C(NCc1ccccn1)C1CCCN(S(=O)(=O)c2ccccc2)C1 (configuration not stated)	35.5µM	.	.	.	.	.
CC(C)CNc1ccc2c(n1)C(C)(C(=O)NC1CC1)CN(Cc1ccccc1)C2 (configuration not stated)	/	/	/	.	/	/
COc1ccc(OC)c(Nc2nc(-c3c(C)nc4ncccn34)cs2)c1	28.2µM	?	.	?	.	?
COc1ccc(NC(=O)CSc2nccn2-c2cccc(OC)c2)cc1	?	?	.	.	.	?
O=C(COC(=O)/C=C/c1ccco1)NCc1ccc(Cl)cc1Cl	/	/	.	?	.	.
CN(Cc1ccc(Br)cc1)c1cc(C(=O)N2CCOCC2)c2ccccc2n1	/	/	/	.	/	/
CCOC(=O)N=Nc1c(O)n(CC)c2ccccc12	?	.	.	.	.	.
O=S(=O)(Cc1ccccc1)N1CCN(Cc2ccc(Br)cc2)CC1	.	.	?	?	.	3.5µM
C=CCc1ccc(OCCCCN2CCC(C)CC2)c(OC)c1	?	?	.	.	.	2.8µM
CC(C)(C)OC(=O)N1CCC(c2c(C(=O)O)cnn2-c2ccccc2)CC1	.	.	.	.	.	.
COc1ccc(NC(C)C(=O)N/N=C/c2c(O)ccc3ccccc23)cc1 (configuration not stated)	45µM	.	.	.	.	.
O=C(N=Nc1c(O)[nH]c2ccccc12)c1cccs1	79.4µM	.	.	.	.	.
CCc1cccc(C)c1NC(=O)CCS(=O)(=O)c1ccc2c(c1)oc(=O)n2C	10µM	.	?	?	/	79µM
CCCCCC1CCC(c2ccc(C(=O)CCN(C)C)cc2)CC1 (configuration not stated)	/	/	/	7.9µM	/	/
CC(C)OCCCN1CC(=O)N2C(c3cccc([N+](=O)[O-])c3)c3[nH]c4ccccc4c3C[C@H]2C1=O (some centres not stated)	.	.	.	.	.	.
COc1ccc(-c2nc(C(C)C)nc3c2CCN(C(=O)C2CCCC2)CC3)cc1	/	/	/	.	/	/
Cc1ccc(N(Cc2ccccc2)C(=O)c2cc(S(=O)(=O)N3CCOCC3)ccc2N2CCCC2)cc1	.[0.501 µM]	.	.	?	.	.
O=C1NC(=O)C(=Cc2ccc(-c3ccc(F)cc3)o2)S1	/	/	/	.	/	/
COc1ccc(OC)c(NC(=O)c2ccc3c(c2)c(C)c(C)n3Cc2ccc(F)cc2)c1	?	25µM	.	.	/	?
Nc1ccc2c3c(cccc13)C(=O)N(c1ccccc1)C2=O	.	.	.	.	1.3µM	.
FC(F)c1nc2ccccc2[nH]1	/	39.8µM	.	.	.	.
O=C(O)CCc1nn2c3ccccc3n(CC(=O)O)c2nc1=O	50µM	.	.	?	.	.
O=C(NNC(=S)Nc1ccccc1)c1ccc2ncccc2c1	28µM	.	.	.	.	.
O=C(N/N=C/c1ccco1)c1ccc2nc[nH]c2c1	.	.	.	.	.	.
COc1cccc2c(C)nc(Nc3nc(CSc4nnc(C)s4)cc(=O)[nH]3)nc12	.[12.7 µM]	.	?	.	24µM	?
O=C(Nc1ccccc1NC(=O)c1ccco1)c1ccccc1	.	.	.	.	.	.
C#CCOCCOCCOCCNc1nc(N2CCN(C(=O)CCCCCCCCCCNC(=O)[C@H](CCCCN)n3cc(CCO)nn3)CC2)nc(N2CCN(C(=O)CCCCCCCCCCNC(=O)[C@H](CCCCN)n3cc(CCCC(=O)O)nn3)CC2)n1	.[2.33 µM]	.	.	?	.	.
Cc1cccc(C(=O)NCCCc2ccccc2)n1	/	/	/	.	/	/
CCN1CCN(CCNC(=O)c2ccc(CS(=O)(=O)c3ccccc3C)o2)CC1	.	.	.	.	.	.
